# PubChem BioAssay AID2284082 (EPA ToxCast)
# Records with an inconclusive call do not appear. Calls of active or inactive are those of the source. How the source made its calls: active means hit-call score of the fitted dose curve at least 0.9, where 1 is the maximum; inconclusive means response in the unintended direction; inactive means score below 0.9.
# Target: human Akt2 (PKBbeta) AGC Kinase, AKT2 (gene 208) (UniProt P31751)
# Assay: ERF_FR_ENZ_hAKT2: Eurofins (ERF) Enzymatic Radiometric [Km ATP] KinaseProfiler LeadHunter Assay for human Akt2 (PKBbeta) AGC Kinase
# Method: ERF_FR_ENZ_hAKT2 is a biochemical, single-readout assay that uses extracted gene-proteins in a cell-free assay. Measurements were taken 0.5 hour after chemical dosing in a 96-well plate. See Akt2 (PKBbeta) Human AGC Kinase Enzymatic LANCE Assay [Km ATP], Cerep.ERF_FR_ENZ_hAKT2 is an assay component calculated from the ERF_FR_ENZ_hAKT2 assay. It is designed to measure enzyme activity using a type of enzyme reporter as detected by fluorescence intensity with LANCE technology.Data from the assay component ERF_FR_ENZ_hAKT2 was analyzed at the assay endpoint, ERF_FR_ENZ_hAKT2, in the positive analysis fitting direction relative to DMSO as the negative control and baseline of activity. Using a type of enzyme reporter, loss-of-signal activity can be used to understand changes in enzymatic activity as they relate to gene AKT2. To generalize the intended target to other relatable targets, this assay endpoint is annotated to the kinase intended target family, where the subfamily is serine/threonine kinase.
# PKBb (h) is incubated with 8 mM MOPS pH 7.0, 0.2 mM EDTA, 30 uM […], 10 mM MgAcetate and [g- 33P]-ATP (specific activity and concentration as required). The reaction is initiated by the addition of the Mg/ATP mix. After incubation for 40 minutes at room temperature, the reaction is stopped by the addition of phosphoric acid to a concentration of 0.5%. […]
# Sequence of human Akt2 (PKBbeta) AGC Kinase, AKT2 (gene 208) (P31751 whole entry, looked up): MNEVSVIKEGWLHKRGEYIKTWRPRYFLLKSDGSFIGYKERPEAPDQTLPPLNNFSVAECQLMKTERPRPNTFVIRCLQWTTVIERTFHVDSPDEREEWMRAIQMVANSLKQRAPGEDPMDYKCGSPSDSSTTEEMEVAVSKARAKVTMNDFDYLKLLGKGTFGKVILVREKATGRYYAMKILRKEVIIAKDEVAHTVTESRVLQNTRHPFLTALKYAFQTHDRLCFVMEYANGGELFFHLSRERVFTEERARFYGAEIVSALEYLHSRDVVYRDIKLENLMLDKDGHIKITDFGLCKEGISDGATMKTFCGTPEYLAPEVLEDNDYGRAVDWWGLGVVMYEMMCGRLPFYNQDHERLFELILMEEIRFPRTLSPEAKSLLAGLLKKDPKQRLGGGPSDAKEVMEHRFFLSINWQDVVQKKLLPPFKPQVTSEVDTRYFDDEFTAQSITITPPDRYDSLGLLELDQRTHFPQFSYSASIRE
row,Compound,outcome
1,Oc1ccc(O)cc1,inactive
